Binding signal data for 1 sequence are collected here from PMC7862700, “An all-to-all approach to the identification of sequence-specific readers for epigenetic DNA modifications on cytosine”.

What all share (experiment): DAPPL (digital affinity profiling via proximity ligation, sequencing); 10 mM Tris-HCl pH 7.5, 50 mM NaCl, 1 mM DTT, 4% glycerol, room temperature, 30 min; GST-TFs on glutathione beads, 16-mer random dsDNA library, 0.1% formaldehyde crosslink after washing; high values mean tight binding
One assay deals with T1, FEV (Homo sapiens, UniProt Q99581 1-238).
T1 sequence: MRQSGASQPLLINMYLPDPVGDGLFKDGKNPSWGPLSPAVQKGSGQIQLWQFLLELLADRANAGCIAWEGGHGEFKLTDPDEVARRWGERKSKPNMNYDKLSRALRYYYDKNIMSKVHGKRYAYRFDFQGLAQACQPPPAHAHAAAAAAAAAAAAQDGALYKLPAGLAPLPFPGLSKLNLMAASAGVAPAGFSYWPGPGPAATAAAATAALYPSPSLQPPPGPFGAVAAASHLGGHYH
The conditions noted are these: protein: recombinant; tags: N-terminal GST; dsDNA, one strand shown. The method, boiled down: (§1)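 Binding signal is defined as a hexamer's read frequency for one factor over its frequency for the tag-only sample. To obtain reads, GST-fused human transcription factors were expressed in yeast, captured on glutathione beads, barcoded with DNA and pooled with that sample. Pools met 200 nmole of a 16-mer random double-stranded DNA library in Tris/NaCl/DTT/glycerol buffer for 30 min at room temperature before washing, 0.1% formaldehyde crosslinking, proximity ligation (BsaI/T4 ligase, 1 h, 37 °C), PCR and Illumina NextSeq500 sequencing.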

A further assay deals with ETV5 (Homo sapiens, UniProt P41161 1-510). The conditions noted are these: protein: recombinant; tags: N-terminal GST; dsDNA, one strand shown. The method, boiled down: as §1
The target in a further assay is HSF1 (Homo sapiens, UniProt Q00613 1-529). The following applies: protein: recombinant; tags: N-terminal GST; chain copies: 3; dsDNA, one strand shown. The method in brief: as §1
A further assay addresses T2, SPIC (Homo sapiens, UniProt Q8N5J4 1-248).
T2 sequence: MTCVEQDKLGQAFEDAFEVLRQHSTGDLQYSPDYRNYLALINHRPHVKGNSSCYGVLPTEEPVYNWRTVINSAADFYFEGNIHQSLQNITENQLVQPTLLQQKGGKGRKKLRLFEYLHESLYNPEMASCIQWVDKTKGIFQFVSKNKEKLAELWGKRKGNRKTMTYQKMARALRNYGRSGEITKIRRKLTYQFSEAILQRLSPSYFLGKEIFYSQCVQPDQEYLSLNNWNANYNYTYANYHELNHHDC
The conditions noted are these: protein: recombinant; tags: N-terminal GST; dsDNA, one strand shown. The method, boiled down: as §1

In another assay the target is ELF4 (Homo sapiens, UniProt Q99607 1-663). The following applies: protein: recombinant; tags: N-terminal GST; dsDNA, one strand shown. The method in brief: as §1
A further assay concerns the target T3, ELK4 (Homo sapiens, UniProt P28324-2 1-405).
T3 sequence: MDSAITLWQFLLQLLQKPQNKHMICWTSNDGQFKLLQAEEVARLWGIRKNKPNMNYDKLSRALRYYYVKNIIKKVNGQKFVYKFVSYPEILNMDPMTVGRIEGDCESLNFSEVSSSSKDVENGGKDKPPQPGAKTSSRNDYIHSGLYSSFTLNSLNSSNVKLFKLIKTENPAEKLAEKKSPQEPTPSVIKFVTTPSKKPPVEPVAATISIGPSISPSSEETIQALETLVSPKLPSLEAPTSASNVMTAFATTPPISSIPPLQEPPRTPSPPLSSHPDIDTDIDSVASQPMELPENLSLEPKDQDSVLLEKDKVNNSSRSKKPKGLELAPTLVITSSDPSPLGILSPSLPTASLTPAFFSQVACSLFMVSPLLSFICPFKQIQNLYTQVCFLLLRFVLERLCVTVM
The conditions noted are these: protein: recombinant; tags: N-terminal GST; dsDNA, one strand shown. The method, boiled down:
as §1

A further assay concerns the target T4, ETV2 (Homo sapiens, UniProt O00321 1-342).
T4 sequence: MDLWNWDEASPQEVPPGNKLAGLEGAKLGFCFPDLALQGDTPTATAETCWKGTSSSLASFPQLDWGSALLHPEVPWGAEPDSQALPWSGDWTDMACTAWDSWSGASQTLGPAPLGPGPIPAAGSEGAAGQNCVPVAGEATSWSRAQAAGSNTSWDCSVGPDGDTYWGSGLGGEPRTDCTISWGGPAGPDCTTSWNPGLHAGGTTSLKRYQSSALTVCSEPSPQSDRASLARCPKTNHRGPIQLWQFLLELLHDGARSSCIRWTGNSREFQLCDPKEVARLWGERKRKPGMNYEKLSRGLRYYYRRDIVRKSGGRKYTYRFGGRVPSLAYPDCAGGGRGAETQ
The conditions noted are these: protein: recombinant; tags: N-terminal GST; dsDNA, one strand shown. The method in brief: as §1

In another assay the target is T5, ELF3 (Homo sapiens, UniProt P78545 1-371).
T5 sequence: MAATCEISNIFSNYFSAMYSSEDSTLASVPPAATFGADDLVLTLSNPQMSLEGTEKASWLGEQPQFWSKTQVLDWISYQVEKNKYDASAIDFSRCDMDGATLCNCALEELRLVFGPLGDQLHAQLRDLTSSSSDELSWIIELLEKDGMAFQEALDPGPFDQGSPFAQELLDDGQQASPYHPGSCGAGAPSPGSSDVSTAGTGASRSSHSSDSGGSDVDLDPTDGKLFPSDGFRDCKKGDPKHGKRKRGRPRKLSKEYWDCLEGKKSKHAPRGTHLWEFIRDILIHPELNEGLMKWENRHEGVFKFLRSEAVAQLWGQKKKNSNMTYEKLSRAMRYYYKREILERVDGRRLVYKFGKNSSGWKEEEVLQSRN
The following applies: protein: recombinant; tags: N-terminal GST; dsDNA, one strand shown. The method in brief: as §1

A further assay addresses CRX (Homo sapiens, UniProt O43186 1-299). The conditions noted are these: protein: recombinant; tags: N-terminal GST; dsDNA, one strand shown. The method, boiled down: as §1
Another assay concerns the target ETV1 (Homo sapiens, UniProt P50549 1-477). The following applies: protein: recombinant; tags: N-terminal GST; dsDNA, one strand shown. The method, boiled down:
as §1

The target of another assay is T6, ERF (Homo sapiens, UniProt P50548 1-548).
T6 sequence: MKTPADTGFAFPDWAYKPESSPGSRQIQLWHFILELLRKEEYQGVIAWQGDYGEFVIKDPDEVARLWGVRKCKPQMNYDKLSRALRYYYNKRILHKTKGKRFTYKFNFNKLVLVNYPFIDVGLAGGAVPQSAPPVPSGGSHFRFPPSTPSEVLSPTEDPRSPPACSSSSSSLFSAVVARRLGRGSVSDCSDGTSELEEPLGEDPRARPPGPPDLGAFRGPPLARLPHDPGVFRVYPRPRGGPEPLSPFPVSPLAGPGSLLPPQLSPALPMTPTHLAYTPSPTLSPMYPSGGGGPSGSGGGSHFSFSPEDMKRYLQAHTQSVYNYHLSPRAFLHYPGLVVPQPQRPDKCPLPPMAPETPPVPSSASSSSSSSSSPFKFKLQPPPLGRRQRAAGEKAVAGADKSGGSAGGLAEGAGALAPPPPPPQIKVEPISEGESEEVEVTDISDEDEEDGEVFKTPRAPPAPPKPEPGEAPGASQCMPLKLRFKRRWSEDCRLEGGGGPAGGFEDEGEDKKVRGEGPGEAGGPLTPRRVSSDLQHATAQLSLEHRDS
The following applies: protein: recombinant; tags: N-terminal GST; dsDNA, one strand shown. The method, boiled down:
as §1

A further assay addresses T7, ETV3L (Homo sapiens, UniProt Q6ZN32 1-361).
T7 sequence: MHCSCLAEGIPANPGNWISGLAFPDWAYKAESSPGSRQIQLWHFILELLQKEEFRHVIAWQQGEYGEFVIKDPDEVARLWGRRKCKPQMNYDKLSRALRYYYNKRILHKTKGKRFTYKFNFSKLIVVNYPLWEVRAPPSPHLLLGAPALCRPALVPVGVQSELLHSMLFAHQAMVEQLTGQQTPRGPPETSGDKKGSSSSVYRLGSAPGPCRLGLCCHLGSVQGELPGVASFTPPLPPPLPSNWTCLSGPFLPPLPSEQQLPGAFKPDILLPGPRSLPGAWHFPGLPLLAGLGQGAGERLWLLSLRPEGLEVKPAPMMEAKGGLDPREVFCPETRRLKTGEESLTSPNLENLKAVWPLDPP
The following applies: protein: recombinant; tags: N-terminal GST; dsDNA, one strand shown. The method, boiled down:
as §1

In another assay the target is T8, ETS2 (Homo sapiens, UniProt P15036 1-469).
T8 sequence: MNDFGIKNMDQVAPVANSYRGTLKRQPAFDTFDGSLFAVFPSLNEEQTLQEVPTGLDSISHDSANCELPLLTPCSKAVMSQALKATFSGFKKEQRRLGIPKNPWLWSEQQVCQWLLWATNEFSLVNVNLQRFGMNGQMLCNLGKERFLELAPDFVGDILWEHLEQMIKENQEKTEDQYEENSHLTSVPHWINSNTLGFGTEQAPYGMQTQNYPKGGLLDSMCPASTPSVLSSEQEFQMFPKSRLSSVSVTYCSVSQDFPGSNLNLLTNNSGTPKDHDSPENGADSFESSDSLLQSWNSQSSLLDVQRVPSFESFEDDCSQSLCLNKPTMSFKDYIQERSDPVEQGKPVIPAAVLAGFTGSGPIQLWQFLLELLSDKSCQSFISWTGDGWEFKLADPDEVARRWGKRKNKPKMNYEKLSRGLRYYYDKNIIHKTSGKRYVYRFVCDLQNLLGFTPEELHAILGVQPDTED
The following applies: protein: recombinant; tags: N-terminal GST; dsDNA, one strand shown. The method in brief:
as §1

Another assay has as its target T9, SPDEF (Homo sapiens, UniProt O95238 1-335).
T9 sequence: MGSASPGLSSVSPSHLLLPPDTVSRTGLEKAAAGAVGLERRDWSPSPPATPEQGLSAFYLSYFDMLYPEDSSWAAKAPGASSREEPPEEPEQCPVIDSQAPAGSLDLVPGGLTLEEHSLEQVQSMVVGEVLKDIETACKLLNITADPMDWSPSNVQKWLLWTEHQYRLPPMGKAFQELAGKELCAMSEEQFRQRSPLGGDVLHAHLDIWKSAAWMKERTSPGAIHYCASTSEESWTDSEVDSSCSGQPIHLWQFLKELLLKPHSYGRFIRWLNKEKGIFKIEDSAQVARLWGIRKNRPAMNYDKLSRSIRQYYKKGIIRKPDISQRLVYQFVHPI
The conditions noted are these: protein: recombinant; tags: N-terminal GST; dsDNA, one strand shown. The method, boiled down:
as §1

In the next assay the target is T10, ETV7 (Homo sapiens, UniProt Q9Y603 1-341).
T10 sequence: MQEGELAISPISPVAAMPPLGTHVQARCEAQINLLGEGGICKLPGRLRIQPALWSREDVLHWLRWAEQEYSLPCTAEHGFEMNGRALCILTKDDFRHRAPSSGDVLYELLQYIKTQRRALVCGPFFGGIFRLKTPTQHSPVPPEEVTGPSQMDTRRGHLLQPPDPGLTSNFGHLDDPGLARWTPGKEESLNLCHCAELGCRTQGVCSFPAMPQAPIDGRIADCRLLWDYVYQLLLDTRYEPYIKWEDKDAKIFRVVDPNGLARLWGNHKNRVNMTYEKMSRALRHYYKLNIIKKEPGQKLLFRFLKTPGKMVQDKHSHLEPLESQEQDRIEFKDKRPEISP
The conditions noted are these: protein: recombinant; tags: N-terminal GST; dsDNA, one strand shown. The method, boiled down: as §1

A further assay addresses T11, ELF5 (Homo sapiens, UniProt Q9UKW6-2 1-255).
T11 sequence: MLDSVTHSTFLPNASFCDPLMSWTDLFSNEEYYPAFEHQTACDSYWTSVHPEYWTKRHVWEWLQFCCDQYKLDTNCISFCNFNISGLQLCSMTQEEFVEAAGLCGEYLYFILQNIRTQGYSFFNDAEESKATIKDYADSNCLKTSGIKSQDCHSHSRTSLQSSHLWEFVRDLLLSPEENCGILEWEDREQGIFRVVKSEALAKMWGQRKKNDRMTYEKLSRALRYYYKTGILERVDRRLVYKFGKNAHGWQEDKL
The following applies: protein: recombinant; tags: N-terminal GST; dsDNA, one strand shown. The method, boiled down: as §1

The target of another assay is T12, ETV3 (Homo sapiens, UniProt P41162-2 1-143).
T12 sequence: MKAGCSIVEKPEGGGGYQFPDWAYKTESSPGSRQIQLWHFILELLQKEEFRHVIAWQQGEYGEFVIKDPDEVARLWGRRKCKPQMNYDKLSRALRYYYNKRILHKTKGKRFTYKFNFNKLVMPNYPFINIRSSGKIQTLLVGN
The conditions noted are these: protein: recombinant; tags: N-terminal GST; dsDNA, one strand shown. The method in brief:
as §1

For another assay, the target named is ETV6 (Homo sapiens, UniProt P41212 1-452). The conditions noted are these: protein: recombinant; tags: N-terminal GST; dsDNA, one strand shown. The method, boiled down: as §1
ETV6, sequence (P41212 whole entry): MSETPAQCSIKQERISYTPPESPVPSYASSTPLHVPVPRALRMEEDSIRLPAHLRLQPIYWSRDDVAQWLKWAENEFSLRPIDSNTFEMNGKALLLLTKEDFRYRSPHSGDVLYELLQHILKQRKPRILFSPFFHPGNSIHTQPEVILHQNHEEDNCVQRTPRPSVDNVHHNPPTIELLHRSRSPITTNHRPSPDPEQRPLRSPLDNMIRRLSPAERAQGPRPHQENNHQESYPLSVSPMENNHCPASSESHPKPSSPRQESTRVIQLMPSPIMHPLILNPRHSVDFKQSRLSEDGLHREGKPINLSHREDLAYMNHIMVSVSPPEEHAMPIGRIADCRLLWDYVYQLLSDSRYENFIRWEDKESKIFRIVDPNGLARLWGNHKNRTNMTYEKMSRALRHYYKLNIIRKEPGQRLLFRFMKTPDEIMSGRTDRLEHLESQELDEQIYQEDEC

ETV1, sequence (P50549 whole entry): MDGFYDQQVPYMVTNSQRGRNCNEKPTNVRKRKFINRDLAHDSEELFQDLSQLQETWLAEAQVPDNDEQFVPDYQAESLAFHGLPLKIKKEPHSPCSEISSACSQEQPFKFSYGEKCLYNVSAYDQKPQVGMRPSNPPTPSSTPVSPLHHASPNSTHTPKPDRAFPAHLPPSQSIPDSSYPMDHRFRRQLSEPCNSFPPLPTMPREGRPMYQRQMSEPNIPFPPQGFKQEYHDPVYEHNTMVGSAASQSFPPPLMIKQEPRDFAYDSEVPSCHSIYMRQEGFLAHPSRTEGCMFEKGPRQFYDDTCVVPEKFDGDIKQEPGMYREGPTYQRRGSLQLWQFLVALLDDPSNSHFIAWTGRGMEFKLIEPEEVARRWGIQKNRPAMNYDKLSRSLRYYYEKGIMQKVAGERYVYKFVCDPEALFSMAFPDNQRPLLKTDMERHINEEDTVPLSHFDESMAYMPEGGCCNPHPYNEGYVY
ELF4, sequence (Q99607 whole entry): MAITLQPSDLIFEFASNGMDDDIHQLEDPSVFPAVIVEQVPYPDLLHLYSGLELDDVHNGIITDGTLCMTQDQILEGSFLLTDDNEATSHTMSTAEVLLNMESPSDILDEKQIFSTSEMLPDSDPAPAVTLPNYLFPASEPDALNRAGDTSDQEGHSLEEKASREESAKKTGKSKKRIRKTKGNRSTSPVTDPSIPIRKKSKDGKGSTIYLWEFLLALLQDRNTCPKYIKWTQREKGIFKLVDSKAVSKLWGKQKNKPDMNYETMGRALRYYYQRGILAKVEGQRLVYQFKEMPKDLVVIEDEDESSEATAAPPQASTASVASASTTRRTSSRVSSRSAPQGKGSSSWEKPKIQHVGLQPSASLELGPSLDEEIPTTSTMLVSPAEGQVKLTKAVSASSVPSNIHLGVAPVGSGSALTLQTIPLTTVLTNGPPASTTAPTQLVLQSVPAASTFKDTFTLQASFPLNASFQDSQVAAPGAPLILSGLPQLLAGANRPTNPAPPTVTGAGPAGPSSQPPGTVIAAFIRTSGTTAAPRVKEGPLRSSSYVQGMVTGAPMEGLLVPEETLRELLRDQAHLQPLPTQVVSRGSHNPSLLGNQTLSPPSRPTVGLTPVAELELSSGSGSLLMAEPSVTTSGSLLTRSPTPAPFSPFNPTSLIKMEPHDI
ETV5, sequence (P41161 whole entry): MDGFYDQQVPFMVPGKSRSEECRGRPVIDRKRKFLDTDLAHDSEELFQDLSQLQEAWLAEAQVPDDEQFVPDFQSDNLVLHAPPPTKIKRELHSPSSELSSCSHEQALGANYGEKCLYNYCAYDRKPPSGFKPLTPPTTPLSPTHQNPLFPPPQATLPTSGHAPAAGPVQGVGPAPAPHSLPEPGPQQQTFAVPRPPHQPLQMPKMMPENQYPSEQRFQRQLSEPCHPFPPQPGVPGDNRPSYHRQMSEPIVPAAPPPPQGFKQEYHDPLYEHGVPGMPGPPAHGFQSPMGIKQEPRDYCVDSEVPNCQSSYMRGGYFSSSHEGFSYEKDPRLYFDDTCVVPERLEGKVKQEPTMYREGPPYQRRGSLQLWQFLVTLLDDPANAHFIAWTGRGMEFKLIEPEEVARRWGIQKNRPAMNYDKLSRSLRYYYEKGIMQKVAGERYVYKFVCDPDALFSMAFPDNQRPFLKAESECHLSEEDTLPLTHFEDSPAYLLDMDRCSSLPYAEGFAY
HSF1, sequence (Q00613 whole entry): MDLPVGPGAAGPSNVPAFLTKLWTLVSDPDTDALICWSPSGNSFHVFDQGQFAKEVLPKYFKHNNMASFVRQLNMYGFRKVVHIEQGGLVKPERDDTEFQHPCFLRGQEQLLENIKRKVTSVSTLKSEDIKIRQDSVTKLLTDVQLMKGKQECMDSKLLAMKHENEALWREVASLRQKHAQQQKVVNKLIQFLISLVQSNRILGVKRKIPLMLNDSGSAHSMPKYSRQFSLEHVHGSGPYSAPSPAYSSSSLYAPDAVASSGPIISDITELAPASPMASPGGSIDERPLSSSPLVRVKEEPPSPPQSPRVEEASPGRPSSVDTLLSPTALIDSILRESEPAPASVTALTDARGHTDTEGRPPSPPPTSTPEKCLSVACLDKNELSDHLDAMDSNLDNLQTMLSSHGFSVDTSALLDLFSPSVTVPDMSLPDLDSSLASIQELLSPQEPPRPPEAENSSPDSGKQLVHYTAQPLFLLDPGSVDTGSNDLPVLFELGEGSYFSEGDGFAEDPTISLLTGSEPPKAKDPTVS
CRX, sequence (O43186 whole entry): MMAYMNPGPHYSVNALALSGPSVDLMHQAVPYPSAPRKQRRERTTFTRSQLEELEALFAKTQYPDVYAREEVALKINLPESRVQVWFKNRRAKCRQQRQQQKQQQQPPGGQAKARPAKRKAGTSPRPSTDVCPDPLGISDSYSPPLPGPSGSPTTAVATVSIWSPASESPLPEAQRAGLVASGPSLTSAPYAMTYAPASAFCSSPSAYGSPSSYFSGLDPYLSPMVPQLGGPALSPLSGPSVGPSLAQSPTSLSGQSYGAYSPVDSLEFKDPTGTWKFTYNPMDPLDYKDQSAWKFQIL

In the case of AGAATT, the binding signal in the assay with FEV is 1.08 fold enrichment (6-mer frequency, TF over GST control); with ETV5, 1.13 fold enrichment (6-mer frequency, TF over GST control); in the assay with HSF1, 2.2 fold enrichment (6-mer frequency, TF over GST control); with SPIC, 1.24 fold enrichment (6-mer frequency, TF over GST control); with ELF4, 1.24 fold enrichment (6-mer frequency, TF over GST control); in the assay with ELK4 it was 1.2 fold enrichment (6-mer frequency, TF over GST control). In addition, the binding signal with ETV2 is 1.06 fold enrichment (6-mer frequency, TF over GST control); with ELF3, 1.04 fold enrichment (6-mer frequency, TF over GST control); in the assay with CRX, 1.76 fold enrichment (6-mer frequency, TF over GST control); with ETV1, 1.16 fold enrichment (6-mer frequency, TF over GST control); with ERF, 1.17 fold enrichment (6-mer frequency, TF over GST control); with ETV3L, 1.17 fold enrichment (6-mer frequency, TF over GST control). For the same sequence, the binding signal was 1.14 fold enrichment (6-mer frequency, TF over GST control) in the assay with ETS2; 1.05 fold enrichment (6-mer frequency, TF over GST control) with SPDEF; 1.13 fold enrichment (6-mer frequency, TF over GST control) with ETV7; 1.1 fold enrichment (6-mer frequency, TF over GST control) with ELF5; 1.09 fold enrichment (6-mer frequency, TF over GST control) in the assay with ETV3; 1.2 fold enrichment (6-mer frequency, TF over GST control) in the assay with ETV6.
